MazF activator – activators of E. coli MazEF toxin-antitoxin RNase, primary screen, biochemical, fluorescence, uHTS | Endoribonuclease toxin MazF (Escherichia coli (strain K12)), P0AE70 | FAM/BHQ RNA-DNA oligo cleavage fluorescence, 5 h | activation, % at 20 µM | hit rate 0.32% among 350,000; in the data active means activation above about 50%
Anthrax LF inh2 – Bacillus anthracis LF protease inhibitors, primary screen, biochemical, multiplex microsphere, MLPCN library; Lethal factor (Bacillus anthracis), P15917; multiplex microsphere protease cleavage assay; inhibition, % at 10 µM; hit rate 0.12% among 360,000
BoNT A protease – BoNT/A light chain protease inhibitors, primary screen, biochemical, flow cytometry, MLPCN library. Botulinum neurotoxin type A light chain protease (Clostridium botulinum A str. ATCC 3502). multiplex microsphere protease substrate cleavage. inhibition, % at 10 µM. hit rate 0.17% among 360,000. AID 588499, 2011
BoNT-F LC inh – BoNT/F light chain protease inhibitors, primary screen, biochemical, flow cytometry, MLPCN library | hit rate 0.22% among 360,000 | inhibition, % at 10 µM | Botulinum neurotoxin type F light chain protease (Clostridium botulinum) | Multiplex microsphere protease cleavage assay; in the data active means inhibition above about 35%, passing the limit was not always enough; inconclusive means no clear call, values can overlap the other calls
Bead autofluor – flagged as autofluorescent in microsphere protease counterscreen; fluorescence intensity (concentration not given with the values); compound autofluorescence counterscreen, microsphere flow cytometry; stronger effect = higher value; hit rate 3.1% among 360,000; AID 624483; in the data active means fluorescence intensity above about 16000; inconclusive means no clear call, values can overlap the other calls
Of the large screens only hits and unclear results are named; the others gave an inactive call. Shown are actives, neighbours in structure and some others; about 3.7% of the full set was active somewhere. Unless noted, no stated cut-off is given here; in the data, active means inhibition above about 30%; inconclusive means no clear call, values can overlap the other calls; inactive means below that.

Cc1cc(C)c(C)c(S(=O)(=O)N2CCN(Cc3nc4ccccc4[nH]3)CC2)c1C	BoNT A protease inconclusive, Bead autofluor 22533
Cc1nc(SCC(=O)c2cc3ccccc3oc2=O)c(C#N)c(-c2cccs2)c1C(=O)Nc1ccccc1	MazF activator 61
Cc1ccc(S(=O)(=O)c2cc3c(=O)n4ccccc4nc3n(C3CCCC3)c2=N)cc1	none
Cc1cccc(-c2ocnc2C(=O)N2CCN(C(=O)c3cccs3)CC2)c1	none
c1ccc2[nH]c(-c3cnco3)cc2c1	none
O=C1C2C3C=CC(C2C(=O)N1CCCO)C1C2C(=O)N(CCCO)C(=O)C2C31 (stereo unspecified)	Bead autofluor 21305
Cc1noc(C)c1COc1ccc(C(=O)NNC(=O)c2ccccc2O)cc1	none
Cn1nc(-c2ccc(C(=O)N3CCN(CCO)CC3)cc2)c2ccccc2c1=O	BoNT A protease inconclusive, Bead autofluor 21691
CCCCCCCCN1C(=O)[C@H](CC(=O)NCc2cccs2)C[C@@]2(C(=O)OC)CCCCC=C12	none (no result: MazF activator)
O=C(c1cccc2c1-c1ccccc1/C2=N/O)N1CCCCC1	BoNT A protease inconclusive, Bead autofluor 20508
Cc1ccc(C(=O)Nc2ccc(S(=O)(=O)N3CCCC3)cc2)o1	none
O=C(O)CCCC(=O)Nc1ccc(Cl)cc1	none
O=C(c1ccc2c(c1)OCCO2)C1CCN(S(=O)(=O)c2ccccc2F)CC1	BoNT A protease inconclusive, Bead autofluor 23887
CCC1Oc2ccccc2N(CC(=O)Nc2ccccc2OC)C1=O (stereo unspecified)	BoNT A protease inconclusive, Bead autofluor 22225
Cn1c(-c2ccc3c(c2)OCO3)cnc1NCc1cccc(O)c1	none
Cc1csc(NC(=O)CSc2nnc3ncccn23)n1	Bead autofluor 22164
O=C(Nc1ccon1)c1ccccc1Cl	none
CC1CC(C)C(=NNC(N)=O)C(C(O)CC2CCC(=O)NC2=O)C1 (stereo unspecified)	none
COc1ccc(/C=C2\C(=O)NCC(=O)N2Cc2ccccc2)cc1	Bead autofluor inconclusive
CCN(CC)S(=O)(=O)c1ccc(Cl)c(C(=O)Nc2nnc(C)s2)c1	BoNT A protease inconclusive, Bead autofluor 23810
CN(CC(=O)Nc1cccnc1)S(=O)(=O)c1cc(Cl)ccc1Cl	BoNT A protease inconclusive, Bead autofluor 25881
Cc1ccc(S(=O)(=O)CCC(O)c2ccc(Cl)cc2)cc1 (stereo unspecified)	none
CCc1nc2ccc(C(=O)NC3CCN(Cc4ccccc4)CC3)cn2c1N(CC)Cc1cccc(Br)c1	none (no result: MazF activator)
CC(O)C(NC=C1C(=O)OC(C)(C)OC1=O)C(=O)O (stereo unspecified)	none
Cc1ccc(C(=O)Nc2ccc3cn[nH]c3c2)cc1S(=O)(=O)N1CCOCC1	none
O=C(CCSCc1ccccc1F)NCCc1ccccc1	none
O=C(Nc1ccc(Br)cc1Cl)c1cnccn1	BoNT A protease inconclusive, Bead autofluor 17512
COc1cc(C2c3c(n[nH]c3C)C(=O)N2c2ccc(C)cc2)ccc1O (stereo unspecified)	none
Cc1cccc(NC(=O)c2cc(NC(=O)CCCC(=O)O)ccc2Cl)n1	Bead autofluor 23857
CCOC(=O)/C(=C/C1=CC(=C/N(C)C)/C(=O)O1)C(C)=O	BoNT-F LC inh 36.3
Cc1cccc(C2=NN(c3ccc(Br)cc3)[C@@H](C(=O)N3CCOC3=O)[C@@H]2c2ccc(Cl)cc2)c1	MazF activator 128.9
CCN1CCN(c2cc(N3CCCC3)c(F)cc2[N+](=O)[O-])CC1	none
O=[N+]([O-])c1cccc(OCC(O)CN2CCN(S(=O)(=O)c3cc(Cl)ccc3Cl)CC2)c1 (stereo unspecified)	none
COC(=O)c1cn(-c2ccc(F)cc2)c(=O)c2ccccc12	none
CCN(CC(=O)N1CCCC1)S(=O)(=O)c1ccc(OC)cc1	none
O=C(O)c1cc(N2C(=O)C3C4C=CC(C4)C3C2=O)ccc1NCc1cccnc1 (stereo unspecified)	Bead autofluor 23049
Cc1ccc2nc(SCC(=O)Nc3cccnc3Cl)[nH]c2c1	none
O=C1CC(c2ccccc2Cl)C2=C(COC2=O)N1 (stereo unspecified)	Bead autofluor 23482
O=C(Nc1ccc(N2CCOCC2)cc1)c1ccc(S(=O)(=O)N2CCCCC2)cc1	none
O=C(Nc1cccc(C(F)(F)F)c1)n1cc(-c2ccccn2)c(N2CCOCC2)n1	none
CCc1nnc(NC(=O)/C=C/c2ccco2)s1	BoNT-F LC inh 44.1
CCOC(=O)c1sc(NC(=O)C2C3C=CC(C3)C2C(=O)O)nc1C (stereo unspecified)	Bead autofluor 23393
COc1ccc(NS(=O)(=O)c2ccc(N3C(=O)CCC3=O)cc2)cc1	Bead autofluor 24859
Cc1ccc(S(=O)(=O)N2CCN(C(=O)N3CCOCC3)C2C)cc1 (stereo unspecified)	Bead autofluor 23303
O=C(NNC(=O)C12CC3CC(CC(C3)C1)C2)c1cccc([N+](=O)[O-])c1	none
Cc1nc(C)n(C(C)CNC(=O)c2cccc(Br)c2)n1 (stereo unspecified)	BoNT-F LC inh inconclusive
CCOc1cc(-c2nc(-c3ccc(C)nc3OC)no2)cc(OCC)c1OCC	none
CCc1nnc(NC(=O)CSc2nnc(-c3ccco3)n2CC)s1	Bead autofluor 22759
CCn1c(SCC(=O)Nc2nc(C)cs2)nnc1-c1cccnc1	Bead autofluor 17501
Cc1cc(C)n2nc(SCc3cccc(F)c3)nc2n1	none
COc1ccc(NS(=O)(=O)c2ccc(C(=O)N3CCN(c4ccc(F)cc4)CC3)cc2)cc1	none
CCOc1ccc(C(=S)NC2CCCCC2)cc1	BoNT A protease inconclusive, Bead autofluor 20072
Cc1cc(NC(=O)CSc2nnc(CNc3cccc(C(F)(F)F)c3)n2Cc2ccco2)no1	Bead autofluor 17703
O=C1CCCC2=C1C1(CCCC1)N=C(Nc1nc3ccccc3s1)N2	none
Cc1ccc2cc(CN(CCCN3CCOCC3)C(=O)NC3CCCCC3)c(=O)[nH]c2c1C	none
CCOC(=O)/C(C#N)=N\Nc1cc(Cl)ccc1OC	MazF activator 325.8
O=C(Nc1nnc(COc2ccccc2)s1)C1CCN(S(=O)(=O)c2ccc(Cl)cc2)CC1	Bead autofluor 23493
Fc1ccc(CNc2ccc(CNc3ncn[nH]3)cc2)cc1	Bead autofluor 21380
O=C(Nc1ccc2c(c1)OCO2)c1cccc(S(=O)(=O)N2CCCC2)c1	Bead autofluor 21861
CC(C)Oc1ccc(NC(=O)CCC(=O)O)cc1	Bead autofluor 16641
Cc1ccc(-n2c(C)cc(C(=O)COC(=O)C3=NNC(=O)CC3)c2C)cc1	none
CC(C)[C@H](NC(=O)Nc1ccc2c(c1)OCCO2)C(=O)O	Bead autofluor 20779

Screens as filed in PubChem.
